# Source: PubChem (National Center for Advancing Translational Sciences (NCATS))
# RECQ1 inh-1 = blocks DNA unwinding by human RECQ1; Potency, µM (series often up to 57.3 µM), most hits filed as inhibitors; AID 2549; P46063; 240,000 compounds, 0.54% hits; RECQ1 DNA unwinding, red fluorescence kinetic read; note: nearly all actives have a fitted effect of over 30% in size
#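 RECQ1T1 50 nM; forked duplex (20 bp + 30-nt ss tails) 200 nM, ATP 2 mM final; pH 8.0, 2 mM MgCl2, 2.5 ug/ml poly(dI-dC); 15 min compound preincubation; discontinuous kinetic read over 2 h at RT.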
# TDP1 block = blocks human tyrosyl-DNA phosphodiesterase 1. AID 485290. Potency, µM (top dose mostly 130 µM), usual class: inhibitors. Q9NUW8. recombinant TDP1, AlphaScreen DNA substrate cleavage. 350,000 compounds, 0.28% hits; note: nearly all actives have a fitted effect of over 40% in size
#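 AlphaScreen read-out: signal falls as enzyme removes the 3' tyrosine-FITC from a 5'-biotinylated DNA oligo (15 nM, 5 min, RT). Enzyme was E. coli-made recombinant Tdp1 at 1 nM, exposed to compound for 15 min beforehand; beads 10 ug/ml, 10 min.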
# APEX1 inh = blocks human APE1 abasic DNA cleavage; P27695; recombinant APE1, TAMRA/BHQ-2 abasic DNA cleavage fluorescence; Potency, µM (series often up to 65.8 µM), actives largely listed as inhibitors; 350,000 compounds, 0.35% hits; AID 2517; note: nearly all actives have a fitted effect of over 55% in size
# Target sequence (P27695 whole entry, looked up): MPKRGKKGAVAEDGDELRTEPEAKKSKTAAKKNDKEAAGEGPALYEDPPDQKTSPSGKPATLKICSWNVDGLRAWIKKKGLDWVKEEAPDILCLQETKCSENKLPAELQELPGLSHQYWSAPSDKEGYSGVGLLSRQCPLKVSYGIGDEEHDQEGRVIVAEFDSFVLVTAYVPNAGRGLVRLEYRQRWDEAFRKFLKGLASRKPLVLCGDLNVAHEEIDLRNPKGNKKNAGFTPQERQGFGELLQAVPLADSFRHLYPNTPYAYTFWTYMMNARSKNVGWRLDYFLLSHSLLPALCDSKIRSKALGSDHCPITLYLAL
#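 Substrate: short duplex with […] THF abasic site, 5'-TAMRA and 3'-BHQ-2, 50 nM final. APE1 at 0.75 nM, preincubated 15 min RT with compound. Fluorescence increase from first to third read measured activity.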
# FEN1 inh-1 = inhibitors of human flap endonuclease 1. P39748. 390,000 compounds, 0.35% hits. Potency, µM (doses to about 114 µM), most hits filed as inhibitors. Recombinant FEN1 flap cleavage, fluorescence, 15 min; note: nearly all actives have a fitted effect of over 65% in size
#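 FEN1 at 10 nM preincubated with compounds 15 min at room temperature, then flap DNA substrate added at 50 nM final. Signal read at 0 and 15 min; concentration-response fitted with four-parameter Hill equation.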
# BLM helicase inh = Bloom syndrome helicase (human) inhibition; Potency, µM (highest dose often 56.1 µM), usual class: inhibitors; 350,000 compounds, 0.2% hits; P54132; recombinant BLM DNA unwinding, fluorescence dequenching; AID 2528; note: nearly all actives have a fitted effect of over 35% in size
# RECQ1 conf = confirmation of human RECQ1 helicase inhibitors; shares compounds with RECQ1 inh-1; RECQ1 helicase DNA unwinding, fluorescence; Potency, µM (highest dose often 229 µM), hits mostly inhibitors; 610 compounds, 28% hits; AID 2708; note: nearly all actives have a fitted effect of over 45% in size
# RECQ1 ADP FP = counter-screen for RECQ1 inhibitors: ADP displacement; Potency, µM (titrated, usually from 228 µM), actives largely listed as inhibitors; ADP fluorescence polarization displacement counterscreen; 530 compounds, 27% hits; shares compounds with RECQ1 inh-1; note: nearly all actives have a fitted effect of over 45% in size
# RECQ1 inh-2 = blocks human RECQ1 DNA unwinding | shares compounds with RECQ1 inh-1 | AID 504841 | Potency, µM (top dose mostly 119 µM), actives largely listed as inhibitors | 1,100 compounds, 15% hits | recombinant RECQ1 DNA unwinding, red fluorescence; note: nearly all actives have a fitted effect of over 50% in size
# FEN1 inh-2 = confirmation of human FEN1 inhibitors. shares compounds with FEN1 inh-1. FEN1 flap cleavage, TAMRA/BHQ2 fluorogenic DNA substrate. Potency, µM, usual class: inhibitors. 880 compounds, 79% hits; note: nearly all actives have a fitted effect of over 60% in size
# Numbers stand for hits; i = inactive; ? = inconclusive; nt = no result shown; [ ] = dose if it differs, or a comment. Shown are actives, neighbours in structure and some others; about 0.92% of the full set was active somewhere. Calls come from the whole dose curve; as a rule, active = well fitted curve in the direction sought with a large enough effect; inconclusive = small, poorly fitted or top-dose-only effect, or another doubt; inactive = no such curve, though single readings can be large; an effect the other way counts as inactive or inconclusive.
SMILES,RECQ1 inh-1,TDP1 block,APEX1 inh,FEN1 inh-1,BLM helicase inh,FEN1 inh-2,others
CCn1cnc2c(Nc3ccc(CC(=O)N=C(N)N)cc3)nc(C#N)nc21,nt,i,nt,nt,nt,nt,
COc1cc(C2NCC(c3ccc(Cl)cc3Cl)c3c2[nH]c2ccccc32)cc(OC)c1OC (configuration not stated),?,i,i,i,i,nt,RECQ1 inh-2=i
CC(C)Cn1c(N)c(C(=O)CSc2nc3ncc(Cl)cc3[nH]2)c(=O)n(C)c1=O,nt,i[0.505 µM],i,i,nt,nt,
O=c1[nH]c2cnn(-c3ccccc3)c2c(=O)n1O,nt,nt,nt,0.501µM,nt,21.3,
Cn1cnnc1SCC(=O)Nc1sc2c(c1C(N)=O)CCC2,32µM,nt,?,32µM,?,?,RECQ1 inh-2=?
N#CNC(=O)c1ccc(-n2cccc2/C=C2\NC(=O)N(CC(=O)Nc3cccc(F)c3)C2=O)cc1,nt,nt,nt,nt,nt,34,
O=C(O)CC(CCc1ccccc1)OC1OC(CO)C(O)C(O)C1O (configuration not stated),3.5µM,nt,0.35µM,7.9µM,i,27,RECQ1 conf=i
CC(C)C[C@H](NC(=O)[C@H](CC(C)C)NC(=O)[C@H](Cc1ccc(O)cc1)NC(=O)CNC(=O)[C@H](C)NC(=O)[C@H](CO)NC(=O)[C@H](CC(N)=O)NC(=O)[C@H](CC(C)C)NC(=O)[C@@H](NC(=O)[C@H](Cc1c[nH]c2ccccc12)NC(=O)CN)[C@@H](C)O)C(=O)NCC(=O)N1CCC[C@H]1C(=O)N1CCC[C@H]1C(=O)N1CCC[C@H]1C(=O)NCC(=O)N[C@@H](Cc1ccccc1)C(=O)N[C@@H](CO)C(=O)N1CCC[C@H]1C(=O)N[C@@H](Cc1ccccc1)C(=O)N[C@@H](CCCNC(=N)N)C(N)=O,i,i,i,nt,i,nt,
Cc1ccc(NC(=O)CN2C(=O)N/C(=C\c3cccn3-c3cccc(-c4nn[nH]n4)c3)C2=O)cc1,nt,nt,nt,nt,nt,67,
CC(=O)Nc1sc2c(c1-c1nc3ccccc3s1)CN(C(C)C)CC2,nt,i,11.9µM,6.31µM,nt,10.7,
COc1ccccc1NC(=O)C(=O)N/N=C/c1cccs1,i,i,i,32µM,i,30,
O=C(CC1C(=O)NCCN1Cc1ccc(-c2ccccc2)cc1)NCCOc1cccnc1 (configuration not stated),?,i,i,i,i,nt,RECQ1 inh-2=i
O=C(CCn1nnc2ccccc2c1=O)NCC1CCC(C(=O)O)CC1 (configuration not stated),i,i,?,i,i,nt,RECQ1 conf=i;RECQ1 ADP FP=i
CCn1c(=O)c(C(=O)NNS(=O)(=O)c2ccc(Br)cc2)c(O)c2ccccc21,?,i,i,?,i,nt,RECQ1 inh-2=?
C[N+]1=C(/C=C/Nc2ccccc2Cl)C(C)(C)c2ccccc21,?,i,?,i,i,nt,
COc1ccc(CNCCc2ccc([N+](=O)[O-])cc2)c(OC)c1OC,nt,nt,i,i,i,nt,
CCCCC(CC)CNC(=O)CN(C)S(=O)(=O)c1ccc2c(c1)c(=O)n(C)c(=O)n2C (configuration not stated),nt,i,nt,i,i,nt,
N#Cc1c(-c2ccco2)cc(-c2ccccc2)[nH]c1=O,22µM,nt,32µM,i,?,76,RECQ1 conf=?;RECQ1 ADP FP=?
CCc1cc2ccccc2nc1SCC(=O)Nc1cc(OC)c(OC)cc1C(=O)O,i,i,i,i,i,nt,
O=C(O)CCC(=O)N1CCc2cc(S(=O)(=O)NCc3cccs3)ccc21,i,i,i,i,i,nt,RECQ1 conf=i;RECQ1 ADP FP=i
COc1ccc2c(C)cc(SCC(=O)Nc3cc(C(N)=O)cc(C(N)=O)c3)nc2c1,i,i,i,?,i,?,
O=c1cc2oc3cc(O)c(O)cc3c(-c3ccccc3[N+](=O)[O-])c-2cc1O,nt,nt,0.134µM,?,0.708µM,?,
CC(=O)Nc1sc2c(c1-c1nc3ccccc3o1)CCN(C(C)C)C2,nt,nt,nt,nt,nt,30.1,
O=c1c2ccccc2nc2sc(Nc3cccc(Cl)c3)nn12,nt,nt,i,i,nt,nt,
COc1cc(/C=C2\SC(=S)N(NC(=O)c3ccc(O)cc3)C2=O)ccc1O,nt,nt,i,?,i,nt,
SMILES,RECQ1 inh-1,TDP1 block,APEX1 inh,FEN1 inh-1,BLM helicase inh,FEN1 inh-2,others
Cc1cc(NS(=O)(=O)c2ccc3c(c2)CCC(=O)N3)ccc1F,nt,i,nt,nt,nt,nt,
O=c1c2ccccc2nc(N/N=C/c2ccc(O)cc2)n1O,i,i,i,25µM,i,30,
COc1ccc(C2=Nn3c(nnc3-c3ccccc3C(F)(F)F)SC2)cc1OCC1CC1,nt,nt,i,nt,nt,nt,
Cc1c(C(=O)N2CCCC2)oc2c1-c1nn(CC(=O)NCc3ccccc3Br)cc1CC2,nt,i,nt,?,i,nt,
CN(C)S(=O)(=O)c1cccc(NC(=S)N/N=C/c2ccc(O)c(O)c2O)c1,i,nt,?,20µM,i,8.49,
COc1cc(-c2nnc(SCc3cc(=O)oc4cc(O)c(O)cc34)o2)cc(OC)c1OC,1.8µM,nt,2µM,40µM,10µM,38,RECQ1 conf=3.5µM;RECQ1 ADP FP=126µM;RECQ1 inh-2=?
Cc1c2ccncc2cc2c1[nH]c1ccccc12,nt,nt,nt,18µM,nt,17,
Cc1cc(C)cc(NC(=O)N2CCC(C(N)=O)(N3CCCCC3)CC2)c1,nt,i,nt,i,i,nt,
Fc1ccc(CNc2nc(-c3ccccc3)cc(C(F)(F)F)n2)cc1,nt,i,nt,i,i,nt,
